Experimental data reported in PubChem BioAssay (NCATS).
Several values for one entry are separate records, joined by “and”; a condition that tells them apart may be missing. Equal values may be shown once. Some compounds were tested as several samples or in several runs, with calls that do not always agree. Activity calls are given as the source filed them. Calls come from the whole dose curve. Residues, ends and D or L forms follow the SMILES beside them. *: point of attachment. Cbz = O=C(OCc1ccccc1)*

Assay: qHTS drug screen for cell cycle checkpoint inhibitors in PARPi-resistant BRCA-mutant ovarian cancer cell lines. (AID 1963452)
Conditions: PEO1/OlaR viability, CellTiter-Glo luminescence, 96 h; for Z-AUC: stronger effect = lower value
Description: Women's Malignancies Branch, Center for Cancer Research (CCR),
National Cancer Institute (NCI), National Institutes of Health (NIH), Bethesda, MD
Poly (ADP-ribose) polymerase inhibitors (PARPis) have changed the treatment paradigm in breast cancer gene (BRCA) - mutant high-grade serous ovarian carcinoma (HGSC). However, most patients eventually develop resistance to PARPis, highlighting an unmet need for improved therapeutic strategies. Using high-throughput drug screens, we identified ataxia telangiectasia and rad3-related protein/checkpoint kinase 1 (CHK1) pathway inhibitors as cytotoxic and further validated the activity of the CHK1 inhibitor (CHK1i) prexasertib in PARPi-sensitive and -resistant BRCA-mutant HGSC cells and xenograft mouse models. CHK1i monotherapy induced DNA damage, apoptosis, and tumor size reduction. We then conducted a phase 2 study (NCT02203513) of prexasertib in patients with BRCA-mutant HGSC. The treatment was well tolerated but yielded an objective response rate of 6% (1 of 17; one partial response) in patients with previous PARPi treatment. […] BRCA reversion mutation in previously PARPi-treated BRCA-mutant patients was not associated with resistance to CHK1i.
Among others, 1082 oncology drugs, both approved and investigational, were prioritized based on their status in clinical trial development. […] Drugs with average Z-AUC values less than -1.0 in all three cell lines were classified as "hits" resulting in 151 oncology drug hits. The screen also confirmed cross-resistance between olaparib and other PARPis (rucaparib, niraparib, and talazoparib) in PARPi-resistant PEO1/OlaR and PEO4.
[1] G. L. Lin, K. M. Wilson, M. Ceribelli, B. Z. Stanton, P. J. Woo, S. Kreimer, E. Y. Qin, X. Zhang, J. Lennon, S. Nagaraja, P. J. Morris, M. Quezada, S. M. Gillespie, D. Y. Duveau, A. M. Michalowski, P. Shinn, R. Guha, M. Ferrer, C. Klumpp-Thomas, S. Michael, C. McKnight, P. Minhas, Z. Itkin, E. H. Raabe, L. Chen, R. Ghanem, A. C. Geraghty, L. Ni, K. I. Andreasson, N. A. Vitanza, K. E.Warren, C. J. Thomas, M. Monje, Therapeutic strategies for diffuse midline glioma from high-throughput combination drug screening. Sci. Transl. Med. 11, (2019).
[2] T. M. Yamamoto, A. McMellen, Z. L. Watson, J. Aguilera, R. Ferguson, E. Nurmemmedov, T. Thakar, G. L. Moldovan, H. Kim, D. M. Cittelly, A. M. Joglar, E. P. Brennecke, H. Wilson, K. Behbakht, M. J. Sikora, B. G. Bitler, Activation of Wnt signaling promotes olaparib resistant ovarian cancer. Mol. Carcinog. 58, 1770 - 1782 (2019).
PROTOCOL TABLE (as described by Inglese J, Shamu CE and Guy RK. 2007)
SEQUENCE No. (e.g., 1, 2, 3, etc.); […] (e.g., Cells, Incubation, Reagent, etc.); VALUE; DESCRIPTION.
1; Compounds; 20nL; 1536-well white tissue culture-treated plates.
2; Cells; 5 uL; PEO1, PEO4, and PEO1/OlaR cells at 600 cells per well.
3; Incubation; 96 hr; 37C, 95% humidity, 5% CO2.
4; Reagent; 3 uL; CellTiter-Glo (Promega).
5; Incubation; 15 min; room temperature.
6; Detection; Luminescence, PHERAstar (BMG Labtech) plate reader.
NOTES (numbers refer to Sequence numbers above)
1. MIPE 5.0 compounds were acoustically dispensed by Echo Acoustic Liquid Handler (Beckman Coulter Life Sciences). Each compound was plated at an 11-point concentration range with 1:3 dilution. Bortezomib, a proteasome inhibitor (final concentration, 20 uM), was used as a positive.
2. PEO1, PEO4, and PEO1/OlaR were trypsinized and dispensed in 5 uLof growth medium using a Multidrop Combi dispenser at a density of 600 cells per well to allow compounds to be present during the exponential growth phase.
3. Plates were incubated for 96 hours at standard incubator conditions and covered by a stainless steel gasketed lid to prevent evaporation.
4. Three microliters of CellTiter-Glo (Promega) were added to each well.
5. Plates were incubated at room temperature for 15 min with a stainless-steel lid in place.
6. Luminescence readings were taken using PHERAstar (BMG Labtech). […]

[1] = measured here: PEO1 parental Z-AUC
Potency is the fitted concentration of half-maximal effect.

Compound | Potency | Z-AUC | Z-AUC [1] | Z-AUC (measured here: PEO4 Z-AUC)
Cn1cc(-c2cnn3c(N)c(Br)c([C@H]4CCCNC4)nc23)cn1 | 3.47 µM (active) | -0.529 (inactive) | 0.414 and -1.48 | 0.266 and -1.31
CC(C)C[C@@H](C=O)NC(=O)[C@H](CC(C)C)NC(=O)[C@H](CC(C)C)NC(=O)OCc1ccccc1 (Cbz-Leu-Leu-Leu-aldehyde) | – | -0.0586 (inactive) | -0.937 | -0.457
O=C(Nc1cccc(Nc2ncc(Br)c(NCCc3cnc[nH]3)n2)c1)N1CCCC1 | – | -0.432 (inactive) | -0.127 | -0.522
O=C1NCCc2[nH]c(-c3ccncc3)cc21 | – | -1.33 (inactive) | -1 | -1.61
Nc1ccn(C[C@@H](CO)OCP(=O)(O)O)c(=O)n1 | – | -1.33 (inactive) | -0.089 | -0.602
C[C@H](NC(=O)Cc1cc(F)cc(F)c1)C(=O)N[C@H](C(=O)OC(C)(C)C)c1ccccc1 | – | -0.609 (inactive) | -0.43 | -0.265
O=C(c1ccc(F)cc1)N1CCC[C@H](c2nc(-c3ccc(F)cc3)no2)C1 | – | 1.14 (inactive) | 0.372 | 0.34
C[N+](C)([O-])CCNc1ccc(NCC[N+](C)(C)[O-])c2c1C(=O)c1c(O)ccc(O)c1C2=O | – | 0.909 (inactive) | -0.431 | 0.857
O=C(O)CCCCC(CCSCc1ccccc1)SCc1ccccc1 (stereo not given) | – | 1.05 (inactive) | 1.63 | 1.32
c1cc(CN2CCCNCCNCCCNCC2)ccc1CN1CCCNCCNCCCNCC1 | – | 0.916 (inactive) | 0.744 | 1.11
CC(=O)SCC(Cc1ccccc1)C(=O)NCC(=O)OCc1ccccc1 (stereo not given) | – | 0.0229 (inactive) | 1.28 | 0.777
CCc1nc(-c2cccc(C)c2)c(-c2ccnc(NC(=O)c3ccccc3)c2)s1 | – | -0.209 (inactive) | 0.57 | 0.812
O=C(CN1C(=O)C2(CCCC2)NC[C@H]1c1cc(F)cc(F)c1)Nc1ccc2c(c1)C[C@@]1(C2)C(=O)Nc2ncccc21 | – | 0.0664 (inactive) | -0.0432 | 0.449
